Hit rate of the full screen: of about 53,000 sequences, about 3,700 (7%) were called active.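 How the source made its calls: active means gene knockdowns whose robust z-score for IL-1 alpha signal is at least 2 or at most -2, so actives lie on both sides; inactive means the rest.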 The sample as a whole holds a higher share of actives than the screen did.

This assay can be described thus: Components of the Cytosolic LPS Sensing Pathway: Gene Identification via Genome-wide siRNA Screen.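 Further: robust z of the log signal after scaling to non-targeting control siRNA wells of the plate.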 As to conditions: RAW264.7 macrophages, IL-1a HTRF, actives lie on both sides, screened at 100 nM (by protocol), cells primed 5 h with Pam3CSK4 first. The gist of the method:
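Cells (RAW264.7, 1×10^4 per well) were transfected with siRNA at 100 nM and cultured 48h at 37 degrees C. Pam3CSK4 was added for 5 hours; LipidA transfection followed for 24 hour. IL-1a was then measured by HTRF.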
(In general: Time-resolved FRET reads energy transfer from a long-lived donor to a nearby acceptor.)
Turning to CGAAAACAAUUACGUCUAUTT against Rfwd3, the z-score is 1.15 (inactive).

As for GGUCAAUGGAGUAGAUUUATT against Pard3, the z-score is 2.24 (active).

For GGCAUCAAAGACAAUACAATT against Vmn1r15, the z-score was 3.19 (active).

On to GGUUGUAAGGAACUCUUGGTT against Slc22a29, for which the z-score was -0.628 (inactive).

In the case of GAAGUCGGUGGACAAGAACTT against Cebpa, the z-score was 0.662 (inactive).

Regarding GGCUACAUUGUCUCAUUGUTT against Opn1mw, the z-score was -0.59 (inactive).

As for GGUGGCGGGAGAUGUUUUUTT against Pex6, the z-score was 0.85 (inactive).

Regarding GGAAAGCACUUUUAUUCCUTT against Sgip1, the z-score is -0.901 (inactive).

With GGUUCUUUUUGCCACAGCCTT against Miga2, the z-score was -2.31 (active).

For GGAAAAAUAGGUCGAAUGATT against Arntl, the z-score was 0.229 (inactive).

GCAACUAUACUGGACAAUUTT against Olfr328: the z-score was -1.19 (inactive).

Take CGUUCAGUGUCUGCAGGUUTT against Mrps12: the z-score is -0.0575 (inactive).

As for GGAGAAGUAAUGACAAAUUTT against Foxp4, the z-score is -1.47 (inactive).

For the sequence GGUAAAAUGAUCCUUAGAATT against Pcdh15, the z-score was 0.145 (inactive).

For GCUACAGAUUAGGGACAUATT against Pcdhb2, the z-score was 4.53 (active).

With CGUGGACUUAAUAUUUCAGTT against Btbd7, the z-score is 0.685 (inactive).

Consider GCAGGACUUACAUGAGAAUTT against Fam13c, for which the z-score is 0.534 (inactive).

In the case of CCAUGACUACAACACAUACTT against Ndufv3, the z-score was -3.07 (active).

GGAUUCAUAAAAGAAGCAATT against Zfp90: the z-score was 0.8 (inactive).

GCCUUACAACAAGCAACACTT against Esrp1: the z-score is -0.385 (inactive).

On to GGACAAGAAAAAGUCCAGATT against Dhx38, for which the z-score was -1.17 (inactive).

On to GGGAAGGCACACCAUAGAATT against Zfp369, for which the z-score was 1.11 (inactive).

On to CGCAUAUAUGUGUGUCGCCTT against Tmem125, for which the z-score is 0.256 (inactive).

With CGGUCUGCUCUACAUUGUCTT against Nek4, the z-score was 1.39 (inactive).

Take GCUCCUUUGGUUCAACAUCTT against Olfr635: the z-score is -1.78 (inactive).

On to GGCUAAAGACCAGUAUUUGTT against Cdh7, for which the z-score was 2.47 (active).

Regarding GGAUGCUCUAGUUCCAUUATT against Aym1, the z-score was 0.51 (inactive).

With GGAACUGACAGCUAUGAACTT against Atp6v1d, the z-score was -0.845 (inactive).

Consider GGUACUUUACACUGAACAATT against Serpinb13, for which the z-score was 2.91 (active).

Take GGGUUUGACAGAGAGAAGATT against Atp5g2: the z-score is -0.581 (inactive).

The record behind these values is PubChem BioAssay AID1508600 (Functional Genomics Laboratory (NCATS/FGL), 2020).
